# Where “and” joins values, the source holds several entries; their conditions need not be identical. Identical values can stand only once. Screen size: about 5,500 compounds; about 2,000 (36%) were called active. About 18% were inconclusive and are not listed. Rule as the data show it: active = normalized growth mostly below about 0.91 (no sharp cut-off); inconclusive = no clear call, values can overlap the other calls; inactive = mostly above about 0.92. The list shows a part of the results. Where a structure was tested more than once in an assay, its records may differ in their call.
# Assay: chemical genetic growth profiling, strain panel (AID 1159580);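 also: tested at 20 µM; growth read once vehicle control cultures reached saturation at 30 °C; 1 = growth at the plate median or of vehicle wells; lower values mean less growth of the strain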
# Details: S. cerevisiae deletion strains, growth OD
smiles,measurement,setting,value
CN(C)CCCN1c2ccccc2Sc2ccc(C(F)(F)F)cc21,normalized growth,"locus YJR066W, strain TOR1, stronger effect = lower value",0.981 (inactive)
same,normalized growth,"locus YJR075W, strain HOC1, stronger effect = lower value",1.01 (inactive)
same,normalized growth,"locus YKL009W, strain mrt4, stronger effect = lower value",0.944 (inactive)
same,normalized growth,"locus YKL068W, stronger effect = lower value",0.991 (inactive)
same,normalized growth,"locus YKL085W, strain MDH1 (second series), stronger effect = lower value",0.994 (inactive)
same,normalized growth,"locus YKL085W, strain MDH1, stronger effect = lower value",0.994 (inactive)
same,normalized growth,"locus YKL160W, strain elf1, stronger effect = lower value",0.997 (inactive)
same,normalized growth,"locus YKL190W, strain CNB1, stronger effect = lower value",0.995 (inactive)
same,normalized growth,"locus YKR001C, strain vps1, stronger effect = lower value",0.978 (inactive)
same,normalized growth,"locus YKR026C, strain gcn3, stronger effect = lower value",1.02 (inactive)
same,normalized growth,"locus YKR091W, strain srl3, stronger effect = lower value",1.02 (inactive)
same,normalized growth,"locus YLL001W, strain dnm1, stronger effect = lower value",1 (inactive)
same,normalized growth,"locus YLL026W, stronger effect = lower value",1 (inactive)
same,normalized growth,"locus YLL041C, strain sdh2, stronger effect = lower value",1.01 (inactive)
same,normalized growth,"locus YLR027C, strain aat2, stronger effect = lower value",0.992 (inactive)
same,normalized growth,"locus YLR039C, strain RIC1, stronger effect = lower value",0.901 (inactive)
same,normalized growth,"locus YLR058C, strain SHM2, stronger effect = lower value",0.977 (inactive)
same,normalized growth,"locus YLR102C, strain apc9, stronger effect = lower value",0.979 (inactive)
same,normalized growth,"locus YLR113W, strain HOG1, stronger effect = lower value",0.979 (inactive)
same,normalized growth,"locus YLR221C, strain rsa3, stronger effect = lower value",0.977 (inactive)
same,normalized growth,"locus YLR258W, strain gsy2, stronger effect = lower value",0.989 (inactive)
same,normalized growth,"locus YLR262C, strain YPT6 (second series), stronger effect = lower value",1.16 [resistant] (active)
same,normalized growth,"locus YLR262C, strain YPT6, stronger effect = lower value",0.87 (inactive)
same,normalized growth,"locus YLR268W, strain sec22, stronger effect = lower value",1.05 (inactive)
same,normalized growth,"locus YLR320W, strain mms22, stronger effect = lower value",1.06 (inactive)
same,normalized growth,"locus YLR330W, strain CHS5, stronger effect = lower value",0.989 (inactive)
same,normalized growth,"locus YLR342W, strain FKS1 (second series), stronger effect = lower value",1 (inactive)
same,normalized growth,"locus YLR342W, strain FKS1, stronger effect = lower value",1.02 (inactive)
same,normalized growth,"locus YLR357W, strain rsc2, stronger effect = lower value",1.02 (inactive)
same,normalized growth,"locus YLR370C, strain arc18, stronger effect = lower value",1 (inactive)
same,normalized growth,"locus YLR371W, strain rom2, stronger effect = lower value",0.955 (inactive)
same,normalized growth,"locus YLR384C, strain iki3, stronger effect = lower value",1.01 (inactive)
same,normalized growth,"locus YLR418C, strain cdc73, stronger effect = lower value",0.958 (inactive)
same,normalized growth,"locus YML016C, strain PPZ1, stronger effect = lower value",0.994 (inactive)
same,normalized growth,"locus YML032C, strain rad52, stronger effect = lower value",0.989 (inactive)
same,normalized growth,"locus YML120C, strain ndi1, stronger effect = lower value",0.97 (inactive)
same,normalized growth,"locus YML124C, strain tub3, stronger effect = lower value",0.976 (inactive)
same,normalized growth,"locus YMR058W, strain fet3, stronger effect = lower value",0.999 (inactive)
same,normalized growth,"locus YMR078C, strain ctf18, stronger effect = lower value",0.961 (inactive)
same,normalized growth,"locus YMR125W, strain sto1, stronger effect = lower value",0.992 (inactive)
same,normalized growth,"locus YMR129W, stronger effect = lower value",1.02 (inactive)
same,normalized growth,"locus YMR205C, strain PFK2, stronger effect = lower value",1.01 (inactive)
same,normalized growth,"locus YMR223W, strain ubp8, stronger effect = lower value",0.969 (inactive)
same,normalized growth,"locus YMR263W, strain SAP30, stronger effect = lower value",0.988 (inactive) and 0.998 (inactive)
same,normalized growth,"locus YMR307W, strain GAS1, stronger effect = lower value",1.05 (inactive) and 1.01 (inactive)
same,normalized growth,"locus YNL067W, strain RPL9B, stronger effect = lower value",1.01 (inactive)
same,normalized growth,"locus YNL071W, strain lat1, stronger effect = lower value",1.01 (inactive)
same,normalized growth,"locus YNL128W, strain TEP1, stronger effect = lower value",0.968 (inactive) and 1.11 [resistant] (active)
